In PubChem BioAssay AID435003 (Sanford-Burnham Center for Chemical Genomics, 2010) one finds inhibition data, which are given here for 60 compounds.

The whole screen tested about 330,000 compounds, of which about 1,700 (0.52%) were called active. Cut-off read from the data, not from the text of the source: active = inhibition above about 50%; inactive = the rest. For the sample, actives were picked, then their nearest neighbours and some compounds at random.

This assay can be described thus: lowers stimulated NF-kB reporter luminescence – cell-based, uHTS, TCR NF-kB activation inhibitor project, primary screen (AID 435003). The conditions noted are these: Jurkat, PMA/ionomycin-induced NF-kB luciferase reporter, at 4 µM, hits give high values.
As to `O=C1CC[C@H](O)CCN1[C@H](CSc1ccc(Br)cc1)Cc1ccccc1`, the inhibition is -3.24% (inactive). The value for `CCOC(=O)c1ccc(NC(=O)Cn2cnc3cc(C)c(C)cc32)cc1` was 66.1% (active). As for `Cc1ccc(NC(=O)Cn2nnc(C(=O)NCc3ccco3)c2N)c(C)c1`, the inhibition is -3.15% (inactive). The value for `COc1ccc(CNS(=O)(=O)c2cc(-c3cc(C)no3)ccc2C(C)C)cc1` was 50.9% (active); that for `OC(CNCCc1ccc(Cl)cc1Cl)COc1ccccc1` (stereo not given) was 5.89% (inactive). Turning to `COc1cccc(/C=N/NC(=O)c2[nH]nc3c2CCc2ccccc2-3)c1O`, the inhibition is 60.8% (active). The figure for `CC1CC(C)CN(C(=O)CCNC(=O)Cn2cnc3ccccc3c2=O)C1` (stereo not given) is -7.78% (inactive); for `COC(=O)c1ccc(C(=O)Nc2cc(Cl)ccc2Cl)cc1NC(=O)c1ccccc1C` it is -2.99% (inactive). As to `Cc1c(Nc2nc3ccccc3nc2NS(=O)(=O)c2cccs2)c(=O)n(-c2ccccc2)n1C`, the inhibition was -0.383% (inactive). Take `O=C(NC(C(=O)NCCN1CCOCC1)C12CC3CC(CC(C3)C1)C2)C1CCCCC1` (stereo not given): the inhibition is -4.81% (inactive). Regarding `O=C(CN1C(=O)c2ccccc2S1(=O)=O)N1CCc2ccccc21`, the inhibition was 72.7% (active). The figure for `COC(=O)c1ccc(NC(=O)c2cc3c(CO)cnc(C)c3oc2=Nc2cccc(C(N)=O)c2)cc1` is -7.55% (inactive). The value for `CCOc1ccc(N/C=C/C(=O)c2ccccc2)cc1` was -132% (inactive); that for `O=C(Nc1ccc(Cl)cc1)C1c2cccc[n+]2CC(=O)N1Cc1ccc2c(c1)OCO2` (stereo not given) was -3.1% (inactive); that for `Cc1cccc(Nc2nc(NCCO)nc(N3CCCC3)n2)c1` was 5.92% (inactive).

For the compound `O=C(N/N=C/c1ccc(O)c(O)c1)C1c2ccccc2Oc2ccccc21`, the inhibition was 2.58% (inactive). On to `CCn1c(SCc2ccccc2)nc2cc(OC)c(OC)cc2c1=O`, for which the inhibition was -6.84% (inactive). As to `Cc1ccc(S(=O)(=O)N2CCCCC2)cc1C(=O)N(C)CC(=O)Nc1cccc(F)c1`, the inhibition is 0.943% (inactive).

As for `CCN(CC(=O)Nc1ccc(OC)cc1)C(=O)CSCc1ccc(C)cc1`, the inhibition was -16.5% (inactive). For the compound `Oc1ccccc1CN1CCN(C(c2ccccc2)c2ccccc2)CC1`, the inhibition is -10.4% (inactive).

Take `NS(=O)(=O)c1ccc(CCNS(=O)(=O)c2cccc3cccnc23)cc1`: the inhibition is -18.6% (inactive). Take `CC1CCCN(C(=O)CN2C(=O)c3ccccc3S2(=O)=O)C1` (stereo not given): the inhibition was -25% (inactive). As for `CCNC(=S)N(CCc1c(C)[nH]c2ccc(C)cc12)Cc1ccco1`, the inhibition was -0.351% (inactive). Take `Cc1ccc2nc(-c3ccncc3)cc(C(=O)Nc3ccc(OC(F)F)cc3)c2c1`: the inhibition was 53.6% (active). The value for `CCOC(=O)[C@H]1[C@H]2COc3ccc(OC)cc3[C@@H]2N2C(=O)c3ccc(F)cc3NC(=O)[C@@]12C` was -10.9% (inactive). `CC[n+]1c(C)n(-c2ccccc2)c2ccc(NC(C)=O)cc21`: the inhibition is 35.7% (inactive). `CC/C(=N\NC(=O)c1c(C)nc2ccccn12)c1ccc(Cl)cc1`: the inhibition is -10.6% (inactive). The figure for `Oc1ccc(Br)cc1/C=N/Nc1ccccn1` is 32.4% (inactive); for `CCOc1[nH]n(-c2ccc(Cl)cc2)c(=O)c1C=Nc1ccc(O)cc1` it is 56.7% (active); for `CN(Cc1ccccc1)C(=O)CCNC(=O)Cn1cnc2ccccc2c1=O` it is -2.32% (inactive). As for `O=C(COC(=O)c1ccc(F)c(S(=O)(=O)N2CCOCC2)c1)NCc1ccc2c(c1)OCO2`, the inhibition was -6.67% (inactive). The value for `Cc1ccc2nsnc2c1NC(=O)c1ccccc1[N+](=O)[O-]` was 10.9% (inactive).

As to `Cc1ccc(-n2c(SCC(=O)NCc3ccc4c(c3)OCO4)nnc2-c2cccnc2)c(C)c1`, the inhibition was -1.23% (inactive). As for `Cn1c2c(c(=O)n(C)c1=O)C(c1ccc(O)cc1)Nc1ccccc1O2` (stereo not given), the inhibition was 3.73% (inactive). With `Cc1ccc(N2CCN(c3ccc([N+](=O)[O-])cn3)CC2)c(C)c1`, the inhibition is 50.7% (active). Regarding `CCOc1ccccc1N1CCN(C(=O)COc2ccc3c(C)cc(=O)oc3c2)CC1`, the inhibition is 26.6% (inactive). Regarding `CCCN(CC1CC1)C(=O)COC(=O)c1ccc(C)cc1O`, the inhibition was -1.18% (inactive). The figure for `Cc1ccc(C(=O)N2CCN(C3CCCCC3)CC2)s1` is -4.14% (inactive).

For the compound `COc1ccccc1N1CCN(C(=O)c2cc(=O)c3cc(C)cc(C)c3o2)CC1`, the inhibition was 64.2% (active).

With `Cc1ccc(F)cc1S(=O)(=O)Nc1cccc(C(=O)N2CCCC(C(N)=O)C2)c1` (stereo not given), the inhibition is 12.4% (inactive). With `Cc1ccc(O)c(NC(=O)c2cc(-c3ccco3)on2)c1`, the inhibition was 96.2% (active). For the compound `Cc1ccc2nc(SC(C)C(=O)NCc3ccco3)[nH]c2c1` (stereo not given), the inhibition is 7.59% (inactive). The figure for `COc1ccccc1N1CCN(C(=O)c2c(-c3c(Cl)cccc3Cl)noc2C)CC1` is -3.34% (inactive); for `CCN(CC)c1ccc(/C=N/NC(=O)c2cnccn2)c(O)c1` it is 59.3% (active); for `CCOC(=O)c1ccc(NC(=O)Cc2cccs2)cc1` it is -42.6% (inactive).

In the case of `COC(=O)c1ccc(C2CC(=O)Nc3cc(OC)c(OC)cc32)cc1` (stereo not given), the inhibition was 8.26% (inactive). Turning to `COc1ccccc1NC(=O)C1=C(C)Nc2nc3ccccc3n2C1c1cccs1` (stereo not given), the inhibition is 58.1% (active).

Consider `C[C@H](CO)N1C[C@H](C)[C@@H](CN(C)C(=O)NC2CCCCC2)Oc2ccc(NC(=O)c3ccncc3)cc2C1=O`, for which the inhibition is 7.62% (inactive). The value for `COc1ccc(NC(=O)N(C)C[C@H]2Oc3ccc(NC(=O)C4CC4)cc3C(=O)N([C@H](C)CO)C[C@@H]2C)cc1` was -11.5% (inactive); that for `O=C(NNC(=O)C1CCCC1)c1ccc(F)cc1` was -13.7% (inactive); that for `O=C(CSc1nnc(Nc2ccccc2F)s1)NC1CCCC1` was -19.9% (inactive). Turning to `Nc1c(-c2ccc(F)cc2)cnn1C1CCS(=O)(=O)C1` (stereo not given), the inhibition is -7.3% (inactive). Consider `CCN(CC)CCn1cnc2c1c(=O)[nH]c(=O)n2Cc1ccccc1`, for which the inhibition was -2.97% (inactive). The value for `COc1ccc(CNC(=O)C2CCN(S(C)(=O)=O)CC2)cc1` was 11.1% (inactive). The value for `Cc1nc2ccccc2nc1N/N=C/c1ccc(O)cc1O` was 20.4% (inactive).

`CCN(CC)CCNC(=O)c1ccc(NC(=O)c2cc(-c3ccncc3)nc3ccccc23)cc1`: the inhibition was -38.2% (inactive). Consider `Clc1cccc(Cl)c1OCCOCCNCc1ccccc1`, for which the inhibition was 61.5% (active). The value for `Cc1cc(-c2ccc(C)c(S(=O)(=O)NCCCN(Cc3ccccc3)C(C)C)c2)on1` was 9.13% (inactive); that for `Cc1c(NS(=O)(=O)c2cc(C(=O)NCCc3ccc(F)cc3)cc(Cl)c2Cl)c(=O)n(-c2ccccc2)n1C` was 13.5% (inactive); that for `COc1ccc(C(=O)CCC(=O)Nc2ccc(Cl)cc2)cc1` was 10.1% (inactive).
